# According to PubChem BioAssay (Tox21):
# Unmarked numbers belong to inactive results. Records with an inconclusive call do not appear. Where a call stands in place of a potency, no number is given. Calls of active or inactive are those of the source. Calls follow the shape of the full dose curve.
# Key:
# [1] = biological target: Acetylcholinesterase (Homo sapiens) (UniProt P22303); experiment: Acetylcholinesterase (AChE) small molecule antagonists: colormetric cell-based qHTS assay (AID 1347395); also: nearly all actives have a fitted effect of over 30% in size; also: potency is read from the fitted curve at half-maximal effect
# Procedure, shortened: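 Homogeneous whole-cell format. SH-SY5Y cells seeded overnight, dosed with compound (30 min, 37 C, 5% CO2), then given DTNB/acetylthiocholine cocktail for 90 min at 37 C; colorimetric signal.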
# [2] = biological target: Acetylcholinesterase (Homo sapiens) (UniProt P22303); experiment: Acetylcholinesterase (AChE) small molecule antagonists: enzyme-based qHTS assay (AID 1347397); conditions: Potency: AChE enzyme activity inhibition; outcome: AChE enzyme activity inhibition; also: nearly all actives have a fitted effect of over 55% in size; also: potency is read from the fitted curve at half-maximal effect
# Procedure, shortened: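 Colorimetric DTNB readout of acetylthiocholine hydrolysis, 10 min at room temperature, after 30 min room-temperature exposure of 50 mU/mL recombinant human enzyme to compound; DMSO vehicle control.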
# [3] = biological target: Acetylcholinesterase (Homo sapiens) (UniProt P22303); experiment: Acetylcholinesterase (AChE) small molecule antagonists: fluorescence cell-based qHTS assay (AID 1347398); conditions: Potency: AChE activity; outcome: AChE activity; also: nearly all actives have a fitted effect of over 50% in size; also: potency is read from the fitted curve at half-maximal effect
# Procedure, shortened: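 Cellular AChE activity read as thiocholine from acetylthiocholine hydrolysis, detected by Thiolite Green fluorescence at 490/520 nm after 40 min at room temperature. Compounds were pre-incubated 30 min at 37 C on adherent SH-SY5Y cells.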
# [4] = biological target: Acetylcholinesterase (Homo sapiens) (UniProt P22303); experiment: Acetylcholinesterase (AChE) small molecule antagonists: enzyme-based qHTS assay with human liver microsomes (AID 1347399); conditions: Potency: qHTS inhibition; outcome: qHTS inhibition; also: nearly all actives have a fitted effect of over 60% in size
# Procedure, shortened: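 Recombinant human AChE (50 mU/mL in the enzyme mix) and human liver microsomes (0.25 mg/mL final) were preincubated with compound and NADPH (0.25 mg/mL final) for 30 min at 37 C. Acetylthiocholine/DTNB was then added; thiocholine was read colorimetrically after 10 min at room temperature.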
# Acetylcholinesterase (Homo sapiens), sequence (P22303 whole entry, looked up): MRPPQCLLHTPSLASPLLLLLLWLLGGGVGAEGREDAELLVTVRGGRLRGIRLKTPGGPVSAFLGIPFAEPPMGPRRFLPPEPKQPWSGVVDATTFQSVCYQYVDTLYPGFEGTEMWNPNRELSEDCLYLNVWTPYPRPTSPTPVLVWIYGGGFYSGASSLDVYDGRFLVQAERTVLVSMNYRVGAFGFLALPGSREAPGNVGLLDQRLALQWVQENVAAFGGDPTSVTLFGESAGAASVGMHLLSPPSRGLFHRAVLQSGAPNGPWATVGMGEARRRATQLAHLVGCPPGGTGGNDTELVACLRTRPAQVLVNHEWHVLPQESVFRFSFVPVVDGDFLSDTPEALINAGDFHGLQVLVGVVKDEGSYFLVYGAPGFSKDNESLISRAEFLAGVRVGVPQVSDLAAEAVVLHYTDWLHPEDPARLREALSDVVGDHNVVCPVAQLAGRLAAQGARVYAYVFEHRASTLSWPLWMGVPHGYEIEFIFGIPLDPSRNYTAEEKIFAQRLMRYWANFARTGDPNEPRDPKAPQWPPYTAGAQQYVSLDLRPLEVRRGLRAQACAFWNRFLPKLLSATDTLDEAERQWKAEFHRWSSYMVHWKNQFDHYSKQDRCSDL
Compound,Potency [1],Potency [2],Potency [3],Potency [4],"activity, negative = inhibition [1]","activity change, negative = inhibition [2]","activity change, negative = inhibition [3]","activity change, negative = inhibition [4]"
CCCCCCCC(=O)OCC(O)CO (configuration not stated),inactive,inactive,inactive,inactive,,,,
CCCc1nc2c(C)cc(-c3nc4ccccc4n3C)cc2n1Cc1ccc(-c2ccccc2C(=O)O)cc1,inactive,inactive,inactive,inactive,,,,
CC(=O)Oc1ccc(C2(c3ccc(OC(C)=O)cc3)C(=O)Nc3ccccc32)cc1,inactive,inactive,inactive,inactive,,,,
CC(CN1CC(=O)NC(=O)C1)N1CC(=O)NC(=O)C1 (configuration not stated),inactive,inactive,inactive,inactive,,,,
CCn1cc(C(=O)O)c(=O)c2cnc(N3CCCC3)nc21,,,,,2.45% [at 10.5 µM],0.534% [at 10.5 µM],15.4% [at 10.5 µM],-1.77% [at 10.5 µM]
C=COCC(C)C,inactive,inactive,inactive,inactive,,,,
O=C(O)c1cc(Cl)cc(Cl)c1,inactive,inactive,inactive,inactive,,,,
CN(C(=O)CN(CCO)CC(=O)N(C)C(C)(C)Cc1ccccc1)C(C)(C)Cc1ccccc1,inactive,inactive,inactive,inactive,,,,
CC(C)(CCC(=O)O)C(=O)O,inactive,inactive,inactive,inactive,,,,
Oc1cn2c(n1)Nc1ccc(Cl)c(Cl)c1C2,,,,,-9.64% [at 23.6 µM],0.842% [at 23.6 µM],-3.43% [at 23.8 µM],0.168% [at 23.6 µM]
COc1cc2c(c(OC)c1OC)-c1ccc(OC)c(=O)cc1[C@@H](NC(C)=O)CC2,inactive,inactive,inactive,inactive,,,,
C[C@H]1C[C@H]2[C@@H]3CCC4=CC(=O)C=C[C@]4(C)[C@@]3(F)[C@@H](O)C[C@]2(C)[C@@]1(O)C(=O)COP(=O)(O)O,inactive,inactive,inactive,inactive,,,,
OCC1CC2CC1C1CCC(CO)C21 (configuration not stated),inactive,inactive,inactive,inactive,,,,
OCc1ccc(Cl)cc1Cl,inactive,inactive,inactive,inactive,,,,
CC1(C)S[C@@H]2[C@H](NC(=O)[C@H](N)c3ccccc3)C(=O)N2[C@H]1C(=O)O,inactive,inactive,inactive,inactive,,,,
O=c1[nH]c2cc(C(F)(F)F)c(N3CCOCC3)cc2n(CP(=O)(O)O)c1=O,inactive,inactive,inactive,inactive,,,,
O=C(O)CN(CCOCCOCCN(CC(=O)O)CC(=O)O)CC(=O)O,,,,,-1.41% [at 0.435 µM],-0.554% [at 0.435 µM],2.07% [at 0.439 µM],-0.252% [at 0.435 µM]
CC(O)CN(CCN(CC(C)O)CC(C)O)CC(C)O (configuration not stated),inactive,inactive,inactive,inactive,,,,
O=C(Nc1cccc(C2=NCCN2)c1)Nc1cccc(C2=NCCN2)c1,3.79 µM (active),10.7 µM (active),2.13 µM (active),,,,,-3.93% [at 23.6 µM]
CC(C)(CO)COC(=O)C(C)(C)CO,inactive,inactive,inactive,inactive,,,,
CC(C)c1ccc2cc(C(C)C)ccc2c1,inactive,inactive,inactive,inactive,,,,
C/C=C/C=C/CO,inactive,inactive,inactive,inactive,,,,
COc1ccc([N+](=O)[O-])cc1N,inactive,inactive,inactive,inactive,,,,
CCCCN(CCO)CCO,inactive,inactive,inactive,inactive,,,,

Compound,Potency [1],Potency [2],Potency [3],Potency [4],"activity, negative = inhibition [1]","activity change, negative = inhibition [2]","activity change, negative = inhibition [3]","activity change, negative = inhibition [4]"
C=C(C)C(=O)OCCCCCCCCCC,inactive,inactive,inactive,inactive,,,,
O=C(O)Cc1csc(-c2ccc(Cl)cc2)n1,inactive,inactive,inactive,inactive,,,,
CC(=O)CCC=C(C)C,inactive,inactive,inactive,inactive,,,,
CCCCNCC,inactive,inactive,inactive,inactive,,,,
CCC(C)N (configuration not stated),inactive,inactive,inactive,inactive,,,,
Nc1ccc(S(=O)(=O)NCc2ccccc2)cc1,inactive,inactive,inactive,inactive,,,,
CCCCCCCCCCCCC(=O)O,inactive,inactive,inactive,inactive,,,,
CC(=O)OCc1ccco1,inactive,inactive,inactive,inactive,,,,
Cc1cccc(N(C)C(=S)Oc2ccc3c(c2)C2CCC3C2)c1 (configuration not stated),inactive,inactive,inactive,inactive,,,,
CCCc1ncc(C(=O)O)s1,inactive,inactive,inactive,inactive,,,,
CC1(C)O[C@@H]2C[C@H]3[C@@H]4C[C@H](F)C5=CC(=O)C=C[C@]5(C)[C@@]4(F)[C@@H](O)C[C@]3(C)[C@]2(C(=O)CO)O1,inactive,inactive,inactive,inactive,,,,
CC(=O)OC(C)OC(=O)C(C)c1ccc(-c2ccccc2)c(F)c1 (configuration not stated),inactive,inactive,inactive,inactive,,,,
COC(=O)C1=C(C)NC(C)=C(C(=O)OCC(C)C)C1c1ccccc1[N+](=O)[O-] (configuration not stated),inactive,inactive,inactive,inactive,,,,
O=S1(=O)CC=CC1,inactive,inactive,inactive,inactive,,,,
CC(C)CC(=O)OCc1ccccc1,inactive,inactive,inactive,inactive,,,,
CCOC(=O)[C@H](CCc1ccccc1)N[C@@H](C)C(=O)N(CC(=O)O)C1Cc2ccccc2C1,inactive,inactive,inactive,inactive,,,,
C=CC(=O)OCCOCCOC(=O)C=C,inactive,inactive,inactive,inactive,,,,
CCOC(=O)COc1ccc(C)cc1,inactive,inactive,inactive,inactive,,,,
CO[Si](CCCNCCNCCN)(OC)OC,inactive,inactive,inactive,inactive,,,,
CC(=O)N/N=C/c1ccc([N+](=O)[O-])o1,inactive,inactive,inactive,inactive,,,,
CC(=O)C(C)C,inactive,inactive,inactive,inactive,,,,
CCNC(=O)N1CCN(CCCC(c2ccc(F)cc2)c2ccc(F)cc2)CC1,inactive,inactive,inactive,inactive,,,,
CCCc1ccccc1,inactive,inactive,inactive,inactive,,,,
O=C[C@@H](O)[C@H](O)[C@H](O)CO,inactive,inactive,inactive,inactive,,,,
